Experimental data as given in PubChem BioAssay (NCI).
About 83,000 compounds went through this panel and 20% of them were active in at least one assay; those are over-represented in the sample as a whole.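 The test compound was applied at a single concentration to cells in 96-well plates for 48 hours, and percent growth was recorded.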 Calls of active or inactive are those of the source. Rule for the calls: active = growth percent below 10; inactive = the rest.

system: RXF 393 renal; experiment: NCI-60 one-dose screen, 48 h (100 = growth as untreated, 0 = no growth, -100 = all killed); details: 10 µM unless noted

| Compound | growth |
| --- | --- |
| COc1cc(C(=O)n2nc(N3CCN(C)CC3)c3cc(N)ccc32)cc(OC)c1OC | -13.3% (active) |
| O=C1N[C@@H]2NC(=[N+]3CCOCC3)N[C@@H]2N1 | 116% (inactive) |
| N#Cc1c(N)nnn1Cc1cc(=O)oc2c1ccc1ccccc12 | 104% (inactive) |
| COc1cc(OC)cc(C2=C3CC[C@@H]4[C@H](CC[C@]5(C)C(=O)CC[C@@H]45)C3=CC3C(O)c4cccnc4N4C(=O)COC234)c1 (stereo not given in full) | 107% (inactive) |
| C=C(C)[C@@H]1CC[C@]2(C(=O)N3CCN(C)CC3)CC[C@]3(C)[C@H](CC[C@@H]4[C@@]5(C)CC(=C/c6ccncc6)/C(=N/O)C(C)(C)[C@@H]5CC[C@]43C)[C@@H]12 | 71.9% (inactive) |
| CN1CCN(Cc2ccc3c(NNC(=O)c4ccccc4)nc4cc(F)ccc4n23)CC1 | 39% (inactive) |
| CCOC(=O)c1c2c(n3ccc(C)cc13)C(=O)c1ccccc1C2=O | 95.6% (inactive) |
| CCCC(=O)NC(c1ccc2c(c1)OCO2)c1ccc2cccnc2c1O (stereo not given) | 18.3% (inactive) |
| Cc1nc2sc(C(=O)Nc3ccccc3)c(N)c2cc1C(=O)c1ccccc1 | -0.48% (active) |
| COC(=O)c1ccc2c(c1)C(=O)c1c-2n(CCCN)c(=O)c2cc([N+](=O)[O-])ccc12 | -87.5% (active) |
| CO[C@]12C=C/C(=C(/C(=O)OCc3cccnc3)C(=O)CCCCCCCC[C@@]3(OC)C=C/C(=C(/C(=O)OCc4cccnc4)C(=O)CCCCCCCC1)O3)O2 | -87.2% (active) |
| Brc1c2c(c(Br)c3ccccc13)CCCC2 | 101% (inactive) |
| Cc1cc2c([nH]1)CSc1cc(S(=O)(=O)c3ccccc3)c(=O)[nH]c1-2 | 52.6% [100 µM] (inactive) |
| CC1=C(Nc2ccc(N3CCN(C)CC3)cc2)C(=O)c2cncnc2C1=O | 118% (inactive) |
| CCCCCCC1(C)NCCO1 (stereo not given) | 118% (inactive) |
| C#CCOc1cccc(Nc2ncnc3ccc(NC(=O)CCl)cc23)c1 | -77.1% (active) |
| COc1ccc(C(=O)C2C(c3ccc(OC)cc3)CN(C)C23C(=O)Nc2ccccc23)cc1 (stereo not given) | 80.8% (inactive) |
| CCN(CC)CCNC(=O)c1cn2ncnc(Oc3ccc(NC(=O)Nc4ccc(Cl)c(C(F)(F)F)c4)c(F)c3)c2c1C | -44.9% (active) |
| CC(=O)OCc1nc(C#N)c(N(C)C)o1 | 87.6% (inactive) |
| CN[C@]12CC3(C=CC(=O)C=C3)O[C@@]1(Cc1ccc(OC)cc1)N(C)C(=O)N2 | 43.7% (inactive) |

| Compound | growth |
| --- | --- |
| C=C(CNCCc1ccc(O)cc1)[C@@H]1CC[C@]2(CO)CC[C@]3(C)[C@H](CC[C@@H]4[C@@]5(C)CCC(NCCO)C(C)(C)[C@@H]5CC[C@]43C)[C@@H]12 (stereo not given in full) | -90.3% (active) |
| O=C1/C(=C\c2cn(-c3ccccc3)nc2-c2ccc(-c3cccs3)cc2)CCc2ccccc21 | 58.1% (inactive) |
| Cc1ccc(-c2nn(-c3ccccc3)cc2C=C2C(=O)ON=C2C(C)C)cc1 | 89.9% (inactive) |
| CC/C(=C(/c1ccc(Cl)cc1)c1ccc(OCCN2CCCC2)cc1)c1ccc(OC)cc1 | 67% (inactive) |
| Cc1c(-c2nc3ccc(F)cc3c(=O)[nH]2)c2ccccc2n1C | 14.3% (inactive) |
| COC1=CC(c2ccc[nH]2)=N/C1=C\c1[nH]c(C)c(C(=O)OCc2ccccc2)c1C | -18.1% (active) |
| COc1ccc(C/C(C)=C(/c2ccc(OCCN3CCCCC3)cc2)c2ccc(OC(=O)NCc3ccccc3)cc2)cc1 | -91.4% (active) |
| CC(C)N1CN2C(=S)NC3C2N(C1)C(=S)N3C (stereo not given) | 105% (inactive) |
| CCCCN[C@H]1CC[C@@]2(C)[C@@H](CC[C@@]3(C)[C@H]2[C@H](O)C[C@H]2/C(=C(\CCC=C(C)C)C(=O)OC)[C@@H](OC(C)=O)C[C@@]23C)[C@@H]1C | 103% (inactive) |
| O=[N+]([O-])c1ccc(-c2nc(N3CCOCC3)c3c4c(sc3n2)CCCC4)cc1 | 104% (inactive) |
| COc1cc(N2C(=O)[C@H](O)C2c2ccc(SC)cc2)cc(OC)c1OC (stereo not given in full) | 15.3% (inactive) |
| C#Cc1ccc(NC(=O)c2ccc(/C=C/C(=O)c3nccn3C)cc2)cc1 | -86.3% (active) |
| Cc1nnc(NC(=O)c2nc(S(=O)(=O)Cc3ccc(F)cc3)ncc2Cl)s1 | 87.3% (inactive) |
| Cc1ccccc1/C=C1\CN(C(=O)OC(C)(C)C)C/C(=C\c2ccccc2C)C1=O | 61.1% (inactive) |
| C[C@]12C=CC(=O)C=C1CCC1C2[C@@H](O)C[C@@]2(C)C1CC[C@]2(O)C(=O)COC(=O)CCC(=O)O (stereo not given in full) | 126% (inactive) |
| O=C(Cn1c2c(c3ccccc31)CCCC2)Nc1ccc(-c2nc3ccccc3s2)cc1 | 105% (inactive) |
| Cc1cc(Cl)ccc1Nc1nc(C(F)(F)F)ccc1C(=O)N/N=C/c1ccc([N+](=O)[O-])cc1 | 5.4% (active) |
| O=C(Nn1c2c(sc1=NCc1ccccc1)C(=O)c1ccccc1C2=O)c1cc2ccc1CCc1ccc(cc1)CC2 | 60.3% (inactive) |
| CC(C)c1ccc(COCc2cc(CN3CCCC3)c(O)c3ncccc23)cc1 | 3.03% (active) |
| Cn1cccc1C(=O)C1C(c2cccc([N+](=O)[O-])c2)C2C3CCCCC3CN2C12C(=O)Nc1ccc(Cl)cc12 (stereo not given) | -16.8% (active) |
